Each compound was assayed on WHIM2 (cells of a triple-negative basal-like breast cancer xenograft) (assay: cell viability of combination (% of vehicle); higher = less cytotoxic). Settings: 1 µM; 72 h; partner dose: 10 nM.
Experimental: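 PDX cells were treated for 72 h with each drug at 1 µM plus afatinib (10 nM; 1 µM for WHIM30). Luciferase viability is expressed as percent of vehicle.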

Point of comparison: `CCCCCCCCCCCCCCCC[n+]1ccccc1.[Cl-]` [Cetylpyridinium Chloride] + CN(C)C/C=C/C(=O)Nc1cc2c(Nc3ccc(F)c(Cl)c3)ncnc2cc1O[C@H]1CCOC1 [Afatinib], “cell viability of combination” value 32.2. Against it:
- Cc1cc(C(C#N)c2ccc(Cl)cc2)c(Cl)cc1NC(=O)c1cc(I)cc(I)c1O (stereo not given) [Closantel] + CN(C)C/C=C/C(=O)Nc1cc2c(Nc3ccc(F)c(Cl)c3)ncnc2cc1O[C@H]1CCOC1 [Afatinib] — higher, 47
- CCCCCCCCCCCCCCCC[N+](C)(C)C.[Br-] [Cetrimonium Bromide (CTAB)] + CN(C)C/C=C/C(=O)Nc1cc2c(Nc3ccc(F)c(Cl)c3)ncnc2cc1O[C@H]1CCOC1 [Afatinib] — higher, 38
- Cc1cc(C(C#N)c2ccc(Cl)cc2)c(Cl)cc1NC(=O)c1cc(I)cc(I)c1[O-].[Na+] (stereo not given) [Closantel Sodium] + CN(C)C/C=C/C(=O)Nc1cc2c(Nc3ccc(F)c(Cl)c3)ncnc2cc1O[C@H]1CCOC1 [Afatinib] — higher, 49.1
- CCCCCCCCCCCC[N+](C)(C)CCOc1ccccc1.[Br-] [Domiphen Bromide] + CN(C)C/C=C/C(=O)Nc1cc2c(Nc3ccc(F)c(Cl)c3)ncnc2cc1O[C@H]1CCOC1 [Afatinib] — higher, 41.6
